# Experimental data as given in paper PMC7862700, “An all-to-all approach to the identification of sequence-specific readers for epigenetic DNA modifications on cytosine”.
# What was measured:
# Experiment in all cases: DAPPL (digital affinity profiling via proximity ligation, sequencing); 10 mM Tris-HCl pH 7.5, 50 mM NaCl, 1 mM DTT, 4% glycerol, room temperature, 30 min; GST-TFs on glutathione beads, 16-mer random dsDNA library, 0.1% formaldehyde crosslink after washing; high values mean tight binding
# FLI1 = target: T1, FLI1 (Homo sapiens, UniProt Q01543 1-452); details: protein: recombinant; tags: N-terminal GST; dsDNA, one strand shown
# T1 sequence: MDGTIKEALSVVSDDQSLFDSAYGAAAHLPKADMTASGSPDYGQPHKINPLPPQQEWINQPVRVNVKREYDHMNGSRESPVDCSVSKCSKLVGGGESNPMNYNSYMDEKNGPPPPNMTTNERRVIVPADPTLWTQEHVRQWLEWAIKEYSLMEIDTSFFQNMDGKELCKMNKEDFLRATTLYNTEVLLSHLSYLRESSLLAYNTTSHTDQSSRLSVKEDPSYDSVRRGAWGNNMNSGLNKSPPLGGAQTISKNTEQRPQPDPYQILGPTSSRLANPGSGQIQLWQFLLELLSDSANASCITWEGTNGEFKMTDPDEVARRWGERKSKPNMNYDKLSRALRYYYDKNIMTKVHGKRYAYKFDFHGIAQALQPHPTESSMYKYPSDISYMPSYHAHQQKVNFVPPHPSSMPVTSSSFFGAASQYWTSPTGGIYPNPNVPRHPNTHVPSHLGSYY
# Summary of the method: (§1)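 GST fusions of human transcription factors were expressed in yeast and captured with glutathione beads. Once given DNA barcodes and pooled alongside a tag-only sample, they were incubated for 30 min at room temperature with 200 nmole of a random double-stranded 16-mer DNA library in Tris/NaCl/DTT/glycerol buffer, then washed, crosslinked (0.1% formaldehyde), proximity-ligated, PCR-amplified and sequenced on an Illumina NextSeq500. The binding signal of each hexamer is its read frequency for a factor divided by its frequency for the tag-only sample.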
# ELK1 = target: T2, ELK1 (Homo sapiens, UniProt P19419 1-428); details: protein: recombinant; tags: N-terminal GST; dsDNA, one strand shown
# T2 sequence: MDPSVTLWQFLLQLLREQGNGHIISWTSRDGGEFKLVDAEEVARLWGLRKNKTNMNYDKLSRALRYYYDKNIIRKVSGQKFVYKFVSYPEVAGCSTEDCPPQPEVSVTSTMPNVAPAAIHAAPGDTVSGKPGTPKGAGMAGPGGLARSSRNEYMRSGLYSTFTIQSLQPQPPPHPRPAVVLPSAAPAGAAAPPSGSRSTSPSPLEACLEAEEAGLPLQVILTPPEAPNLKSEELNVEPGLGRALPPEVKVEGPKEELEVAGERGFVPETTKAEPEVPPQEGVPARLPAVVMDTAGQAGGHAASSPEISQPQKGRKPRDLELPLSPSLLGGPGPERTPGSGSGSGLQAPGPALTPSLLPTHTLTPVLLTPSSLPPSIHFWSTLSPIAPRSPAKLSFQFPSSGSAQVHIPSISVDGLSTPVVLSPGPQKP
# Summary of the method: as §1
# GABPA = target: T3, GABPA (Homo sapiens, UniProt Q06546 1-454); details: protein: recombinant; tags: N-terminal GST; dsDNA, one strand shown
# T3 sequence: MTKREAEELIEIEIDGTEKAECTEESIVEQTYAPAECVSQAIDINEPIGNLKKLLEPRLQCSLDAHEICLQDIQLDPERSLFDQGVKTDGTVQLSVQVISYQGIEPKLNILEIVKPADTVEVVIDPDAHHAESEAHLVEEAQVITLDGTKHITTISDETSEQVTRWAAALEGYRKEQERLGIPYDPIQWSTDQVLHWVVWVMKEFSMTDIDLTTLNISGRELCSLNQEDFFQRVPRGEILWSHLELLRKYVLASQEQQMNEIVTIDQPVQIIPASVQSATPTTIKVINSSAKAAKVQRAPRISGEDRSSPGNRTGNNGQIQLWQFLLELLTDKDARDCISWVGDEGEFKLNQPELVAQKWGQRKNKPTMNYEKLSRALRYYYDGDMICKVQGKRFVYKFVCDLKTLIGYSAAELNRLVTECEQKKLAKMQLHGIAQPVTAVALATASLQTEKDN
# Summary of the method: as §1
# ERG = target: T4, ERG (Homo sapiens, UniProt P11308 1-479); details: protein: recombinant; tags: N-terminal GST; dsDNA, one strand shown
# T4 sequence: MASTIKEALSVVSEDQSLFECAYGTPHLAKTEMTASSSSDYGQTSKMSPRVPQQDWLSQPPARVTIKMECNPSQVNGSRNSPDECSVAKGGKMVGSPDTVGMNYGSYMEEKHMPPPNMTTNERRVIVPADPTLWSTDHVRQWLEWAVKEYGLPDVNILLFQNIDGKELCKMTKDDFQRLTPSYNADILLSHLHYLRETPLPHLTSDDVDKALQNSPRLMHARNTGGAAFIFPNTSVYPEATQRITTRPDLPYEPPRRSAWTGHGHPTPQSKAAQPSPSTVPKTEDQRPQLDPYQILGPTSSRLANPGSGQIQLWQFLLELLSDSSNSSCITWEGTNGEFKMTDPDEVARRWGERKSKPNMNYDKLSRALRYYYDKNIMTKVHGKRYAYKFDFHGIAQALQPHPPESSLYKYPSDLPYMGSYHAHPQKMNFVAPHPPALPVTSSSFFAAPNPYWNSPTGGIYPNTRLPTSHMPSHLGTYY
# Summary of the method: as §1
# ELF1 = ELF1 (Homo sapiens, UniProt P32519 1-619); details: protein: recombinant; tags: N-terminal GST; dsDNA, one strand shown
# Summary of the method: as §1
# EHF = target: T5, EHF (Homo sapiens, UniProt Q9NZC4 1-300); details: protein: recombinant; tags: N-terminal GST; dsDNA, one strand shown
# T5 sequence: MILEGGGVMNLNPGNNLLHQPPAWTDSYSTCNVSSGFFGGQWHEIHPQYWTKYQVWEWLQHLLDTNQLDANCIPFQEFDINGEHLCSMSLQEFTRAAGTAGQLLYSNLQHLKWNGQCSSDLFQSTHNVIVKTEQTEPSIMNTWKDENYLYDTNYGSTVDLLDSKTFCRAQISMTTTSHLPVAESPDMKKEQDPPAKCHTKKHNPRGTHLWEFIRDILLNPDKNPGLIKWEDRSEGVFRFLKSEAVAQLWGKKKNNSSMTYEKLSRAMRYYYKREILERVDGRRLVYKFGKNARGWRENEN
# Summary of the method: as §1
# SPI1 = SPI1 (Homo sapiens, UniProt P17947 1-270); details: protein: recombinant; tags: N-terminal GST; dsDNA, one strand shown
# Summary of the method: as §1
# SPIB = SPIB (Homo sapiens, UniProt Q01892 1-262); details: protein: recombinant; tags: N-terminal GST; dsDNA, one strand shown
# Summary of the method: as §1
# ELK3 = target: T6, ELK3 (Homo sapiens, UniProt P41970 1-407); details: protein: recombinant; tags: N-terminal GST; dsDNA, one strand shown
# T6 sequence: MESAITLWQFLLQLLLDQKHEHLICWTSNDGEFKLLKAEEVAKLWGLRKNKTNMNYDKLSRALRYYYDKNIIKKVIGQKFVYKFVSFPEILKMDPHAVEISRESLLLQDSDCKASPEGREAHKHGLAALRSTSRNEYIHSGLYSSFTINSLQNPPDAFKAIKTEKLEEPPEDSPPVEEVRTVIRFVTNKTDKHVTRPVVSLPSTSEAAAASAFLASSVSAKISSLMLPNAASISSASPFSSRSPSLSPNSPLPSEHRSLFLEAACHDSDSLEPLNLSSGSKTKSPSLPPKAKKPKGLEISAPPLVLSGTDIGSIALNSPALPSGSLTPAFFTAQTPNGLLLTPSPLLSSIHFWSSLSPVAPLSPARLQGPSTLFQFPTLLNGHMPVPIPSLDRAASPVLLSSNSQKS
# Summary of the method: as §1
# FEV = target: T7, FEV (Homo sapiens, UniProt Q99581 1-238); details: protein: recombinant; tags: N-terminal GST; dsDNA, one strand shown
# T7 sequence: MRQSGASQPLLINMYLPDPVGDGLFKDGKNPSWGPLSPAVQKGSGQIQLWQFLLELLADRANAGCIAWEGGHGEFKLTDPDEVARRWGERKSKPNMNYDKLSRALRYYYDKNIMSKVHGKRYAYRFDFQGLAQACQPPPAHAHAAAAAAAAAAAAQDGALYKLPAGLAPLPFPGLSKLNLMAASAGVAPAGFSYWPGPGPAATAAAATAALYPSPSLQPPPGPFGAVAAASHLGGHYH
# Summary of the method: as §1
# ETV5 = ETV5 (Homo sapiens, UniProt P41161 1-510); details: protein: recombinant; tags: N-terminal GST; dsDNA, one strand shown
# Summary of the method: as §1
# HSF1 = HSF1 (Homo sapiens, UniProt Q00613 1-529); details: protein: recombinant; tags: N-terminal GST; chain copies: 3; dsDNA, one strand shown
# Summary of the method: as §1
# SPIC = target: T8, SPIC (Homo sapiens, UniProt Q8N5J4 1-248); details: protein: recombinant; tags: N-terminal GST; dsDNA, one strand shown
# T8 sequence: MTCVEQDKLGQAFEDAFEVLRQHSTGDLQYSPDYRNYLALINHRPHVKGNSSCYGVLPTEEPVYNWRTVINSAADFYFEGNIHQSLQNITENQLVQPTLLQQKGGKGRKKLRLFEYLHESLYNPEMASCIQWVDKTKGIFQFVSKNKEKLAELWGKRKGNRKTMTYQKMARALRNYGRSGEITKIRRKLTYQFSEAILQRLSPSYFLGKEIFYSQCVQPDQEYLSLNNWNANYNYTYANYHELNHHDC
# Summary of the method: as §1
# ELF4 = ELF4 (Homo sapiens, UniProt Q99607 1-663); details: protein: recombinant; tags: N-terminal GST; dsDNA, one strand shown
# Summary of the method: as §1
# ELK4 = target: T9, ELK4 (Homo sapiens, UniProt P28324-2 1-405); details: protein: recombinant; tags: N-terminal GST; dsDNA, one strand shown
# T9 sequence: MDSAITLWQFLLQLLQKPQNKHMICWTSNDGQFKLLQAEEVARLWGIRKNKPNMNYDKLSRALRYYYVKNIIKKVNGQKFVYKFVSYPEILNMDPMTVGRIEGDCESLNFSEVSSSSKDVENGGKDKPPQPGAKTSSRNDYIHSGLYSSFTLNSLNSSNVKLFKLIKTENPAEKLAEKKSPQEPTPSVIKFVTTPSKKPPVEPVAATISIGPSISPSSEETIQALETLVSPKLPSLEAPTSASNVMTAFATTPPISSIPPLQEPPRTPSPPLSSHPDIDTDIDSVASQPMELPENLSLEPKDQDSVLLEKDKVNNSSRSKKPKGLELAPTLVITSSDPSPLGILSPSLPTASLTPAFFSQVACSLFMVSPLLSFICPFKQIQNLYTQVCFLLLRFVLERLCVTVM
# Summary of the method: as §1
# ETV2 = target: T10, ETV2 (Homo sapiens, UniProt O00321 1-342); details: protein: recombinant; tags: N-terminal GST; dsDNA, one strand shown
# T10 sequence: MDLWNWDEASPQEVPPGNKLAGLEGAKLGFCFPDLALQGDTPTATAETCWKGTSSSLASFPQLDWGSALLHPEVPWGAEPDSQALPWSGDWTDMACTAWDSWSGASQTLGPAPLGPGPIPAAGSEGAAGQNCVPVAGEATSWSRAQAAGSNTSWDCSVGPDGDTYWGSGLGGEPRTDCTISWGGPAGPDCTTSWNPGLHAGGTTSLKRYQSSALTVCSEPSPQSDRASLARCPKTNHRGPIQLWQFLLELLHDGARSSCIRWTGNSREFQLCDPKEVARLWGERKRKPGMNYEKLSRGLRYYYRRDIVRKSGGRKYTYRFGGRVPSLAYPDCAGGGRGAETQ
# Summary of the method: as §1
# ELF3 = target: T11, ELF3 (Homo sapiens, UniProt P78545 1-371); details: protein: recombinant; tags: N-terminal GST; dsDNA, one strand shown
# T11 sequence: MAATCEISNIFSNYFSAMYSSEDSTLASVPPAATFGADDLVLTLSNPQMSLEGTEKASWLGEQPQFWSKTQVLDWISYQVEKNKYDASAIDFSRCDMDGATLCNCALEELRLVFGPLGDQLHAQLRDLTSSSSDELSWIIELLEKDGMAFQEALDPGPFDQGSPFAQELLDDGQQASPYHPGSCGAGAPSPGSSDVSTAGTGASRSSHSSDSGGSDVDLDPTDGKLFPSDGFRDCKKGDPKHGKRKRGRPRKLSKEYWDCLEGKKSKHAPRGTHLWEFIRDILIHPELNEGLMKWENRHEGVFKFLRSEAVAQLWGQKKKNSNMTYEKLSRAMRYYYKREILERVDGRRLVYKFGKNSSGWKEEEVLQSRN
# Summary of the method: as §1
# CRX = CRX (Homo sapiens, UniProt O43186 1-299); details: protein: recombinant; tags: N-terminal GST; dsDNA, one strand shown
# Summary of the method: as §1
# ETV1 = ETV1 (Homo sapiens, UniProt P50549 1-477); details: protein: recombinant; tags: N-terminal GST; dsDNA, one strand shown
# Summary of the method: as §1
# Chain of HSF1 (Q00613 whole entry): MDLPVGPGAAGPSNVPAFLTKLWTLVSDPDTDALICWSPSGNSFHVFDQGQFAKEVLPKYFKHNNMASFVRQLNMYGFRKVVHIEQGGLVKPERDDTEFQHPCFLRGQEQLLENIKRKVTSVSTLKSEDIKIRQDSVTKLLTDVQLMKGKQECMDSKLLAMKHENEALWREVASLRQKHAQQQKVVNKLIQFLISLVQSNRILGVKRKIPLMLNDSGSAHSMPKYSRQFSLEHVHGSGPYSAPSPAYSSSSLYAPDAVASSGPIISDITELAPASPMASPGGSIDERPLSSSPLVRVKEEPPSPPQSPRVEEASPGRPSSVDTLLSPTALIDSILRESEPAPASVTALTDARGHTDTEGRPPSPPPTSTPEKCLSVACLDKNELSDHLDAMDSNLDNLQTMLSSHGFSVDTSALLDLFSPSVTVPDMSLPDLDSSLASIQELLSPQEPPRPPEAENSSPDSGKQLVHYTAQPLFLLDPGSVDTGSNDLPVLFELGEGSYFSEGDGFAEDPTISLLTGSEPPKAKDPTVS
# Chain of SPIB (Q01892 whole entry): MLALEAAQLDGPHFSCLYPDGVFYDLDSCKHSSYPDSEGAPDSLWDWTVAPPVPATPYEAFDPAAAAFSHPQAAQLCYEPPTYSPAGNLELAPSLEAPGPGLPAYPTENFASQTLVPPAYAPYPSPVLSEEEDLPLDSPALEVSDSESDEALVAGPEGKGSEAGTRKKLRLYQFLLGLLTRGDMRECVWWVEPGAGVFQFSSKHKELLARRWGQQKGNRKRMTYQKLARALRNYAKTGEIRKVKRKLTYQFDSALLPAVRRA
# Chain of ELF1 (P32519 whole entry): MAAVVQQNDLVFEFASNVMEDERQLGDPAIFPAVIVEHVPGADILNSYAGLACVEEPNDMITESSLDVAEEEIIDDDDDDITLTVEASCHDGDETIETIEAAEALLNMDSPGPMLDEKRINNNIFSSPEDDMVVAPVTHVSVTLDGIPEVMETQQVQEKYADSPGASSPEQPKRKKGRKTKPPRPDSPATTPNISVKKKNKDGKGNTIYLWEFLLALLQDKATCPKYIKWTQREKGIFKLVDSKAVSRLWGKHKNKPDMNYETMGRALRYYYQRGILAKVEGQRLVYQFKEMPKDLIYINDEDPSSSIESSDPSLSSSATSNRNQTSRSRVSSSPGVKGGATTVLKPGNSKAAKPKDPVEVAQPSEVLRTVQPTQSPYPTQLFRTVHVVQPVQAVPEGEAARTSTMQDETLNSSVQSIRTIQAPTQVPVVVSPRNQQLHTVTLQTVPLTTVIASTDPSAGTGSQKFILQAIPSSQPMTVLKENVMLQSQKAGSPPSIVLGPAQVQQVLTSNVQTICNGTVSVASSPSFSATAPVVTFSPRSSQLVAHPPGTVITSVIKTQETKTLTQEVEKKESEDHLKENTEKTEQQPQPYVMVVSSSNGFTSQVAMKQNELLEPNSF
# Chain of ETV1 (P50549 whole entry): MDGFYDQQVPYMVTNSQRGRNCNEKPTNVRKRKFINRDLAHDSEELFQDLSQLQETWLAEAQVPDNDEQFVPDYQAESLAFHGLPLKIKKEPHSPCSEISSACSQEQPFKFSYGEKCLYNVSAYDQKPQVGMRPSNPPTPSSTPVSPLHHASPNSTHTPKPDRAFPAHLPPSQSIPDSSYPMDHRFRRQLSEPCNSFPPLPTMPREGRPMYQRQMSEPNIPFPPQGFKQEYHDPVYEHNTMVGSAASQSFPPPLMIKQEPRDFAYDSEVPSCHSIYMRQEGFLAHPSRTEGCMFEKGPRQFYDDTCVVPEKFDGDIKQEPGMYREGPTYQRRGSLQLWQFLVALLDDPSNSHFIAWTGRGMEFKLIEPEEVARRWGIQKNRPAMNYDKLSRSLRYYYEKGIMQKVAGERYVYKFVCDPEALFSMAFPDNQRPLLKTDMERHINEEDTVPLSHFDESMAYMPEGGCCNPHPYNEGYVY
# Chain of CRX (O43186 whole entry): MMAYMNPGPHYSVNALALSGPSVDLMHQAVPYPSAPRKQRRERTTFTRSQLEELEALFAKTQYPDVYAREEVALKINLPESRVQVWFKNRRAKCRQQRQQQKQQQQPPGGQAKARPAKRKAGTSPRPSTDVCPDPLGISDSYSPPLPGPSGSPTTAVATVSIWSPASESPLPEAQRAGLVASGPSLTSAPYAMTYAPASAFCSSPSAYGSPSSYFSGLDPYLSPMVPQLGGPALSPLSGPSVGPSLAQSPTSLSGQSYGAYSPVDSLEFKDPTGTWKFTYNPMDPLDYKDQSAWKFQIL
# Chain of ETV5 (P41161 whole entry): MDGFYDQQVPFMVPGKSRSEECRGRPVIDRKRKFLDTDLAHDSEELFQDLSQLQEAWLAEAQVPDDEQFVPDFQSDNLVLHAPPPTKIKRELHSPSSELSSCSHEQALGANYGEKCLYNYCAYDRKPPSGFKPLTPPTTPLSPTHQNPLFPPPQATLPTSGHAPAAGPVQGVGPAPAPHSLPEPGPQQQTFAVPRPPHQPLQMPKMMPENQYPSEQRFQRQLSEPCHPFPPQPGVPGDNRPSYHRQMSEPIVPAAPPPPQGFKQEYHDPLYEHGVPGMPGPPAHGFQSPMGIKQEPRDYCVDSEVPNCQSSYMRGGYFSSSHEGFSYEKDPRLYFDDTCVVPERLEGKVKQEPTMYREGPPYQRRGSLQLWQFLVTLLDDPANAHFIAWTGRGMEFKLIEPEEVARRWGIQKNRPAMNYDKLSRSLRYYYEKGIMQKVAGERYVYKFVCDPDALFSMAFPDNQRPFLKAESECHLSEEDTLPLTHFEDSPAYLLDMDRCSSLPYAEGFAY
# Chain of ELF4 (Q99607 whole entry): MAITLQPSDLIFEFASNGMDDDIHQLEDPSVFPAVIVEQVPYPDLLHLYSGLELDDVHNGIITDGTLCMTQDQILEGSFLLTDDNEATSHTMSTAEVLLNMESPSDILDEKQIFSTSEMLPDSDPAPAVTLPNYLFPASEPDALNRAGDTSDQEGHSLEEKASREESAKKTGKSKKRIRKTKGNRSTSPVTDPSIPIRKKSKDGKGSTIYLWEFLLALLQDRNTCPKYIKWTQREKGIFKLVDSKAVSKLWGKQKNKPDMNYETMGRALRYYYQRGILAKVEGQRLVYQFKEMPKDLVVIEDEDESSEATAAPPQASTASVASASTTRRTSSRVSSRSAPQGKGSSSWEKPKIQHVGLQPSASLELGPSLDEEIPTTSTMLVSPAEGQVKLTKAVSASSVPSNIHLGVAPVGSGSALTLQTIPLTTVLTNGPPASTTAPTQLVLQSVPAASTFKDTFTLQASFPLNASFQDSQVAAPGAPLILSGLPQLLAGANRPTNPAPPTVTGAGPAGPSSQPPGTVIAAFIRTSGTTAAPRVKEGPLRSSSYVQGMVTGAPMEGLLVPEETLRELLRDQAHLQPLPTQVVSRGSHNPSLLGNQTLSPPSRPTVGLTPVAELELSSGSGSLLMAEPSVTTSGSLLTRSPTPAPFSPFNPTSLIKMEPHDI
sequence,measurement,setting,value
AATTCT,binding signal,FLI1,"1.4 fold enrichment (6-mer frequency, TF over GST control)"
same,binding signal,ELK1,"1.22 fold enrichment (6-mer frequency, TF over GST control)"
same,binding signal,GABPA,"1.38 fold enrichment (6-mer frequency, TF over GST control)"
same,binding signal,ERG,"1.31 fold enrichment (6-mer frequency, TF over GST control)"
same,binding signal,ELF1,"1.32 fold enrichment (6-mer frequency, TF over GST control)"
same,binding signal,EHF,"1.28 fold enrichment (6-mer frequency, TF over GST control)"
same,binding signal,SPI1,"1.27 fold enrichment (6-mer frequency, TF over GST control)"
same,binding signal,SPIB,"1.39 fold enrichment (6-mer frequency, TF over GST control)"
same,binding signal,ELK3,"1.38 fold enrichment (6-mer frequency, TF over GST control)"
same,binding signal,FEV,"1.29 fold enrichment (6-mer frequency, TF over GST control)"
same,binding signal,ETV5,"1.28 fold enrichment (6-mer frequency, TF over GST control)"
same,binding signal,HSF1,"2.25 fold enrichment (6-mer frequency, TF over GST control)"
same,binding signal,SPIC,"1.3 fold enrichment (6-mer frequency, TF over GST control)"
same,binding signal,ELF4,"1.33 fold enrichment (6-mer frequency, TF over GST control)"
same,binding signal,ELK4,"1.29 fold enrichment (6-mer frequency, TF over GST control)"
same,binding signal,ETV2,"1.4 fold enrichment (6-mer frequency, TF over GST control)"
same,binding signal,ELF3,"1.25 fold enrichment (6-mer frequency, TF over GST control)"
same,binding signal,CRX,"1.79 fold enrichment (6-mer frequency, TF over GST control)"
same,binding signal,ETV1,"1.32 fold enrichment (6-mer frequency, TF over GST control)"
